Potency data for 8 compounds are collected here from PubChem BioAssay (Tox21).

Values without a mark were called inactive. Records with an inconclusive call do not appear. The source made the active and inactive calls. Unless noted, the call rests on the fitted dose curve.

Assay [1] is described as follows: Nuclear factor erythroid 2-related factor 2/antioxidant responsive element (Nrf2/ARE) small molecule agonists: qHTS cell viability counter screen in human keratinocytes (AID 1919968; active means well fitted curve in the direction sought with a large enough effect in the repeat runs; an effect the other way counts as inactive or inconclusive; further: nearly all actives have a fitted effect of over 55% in size). The method, boiled down:
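Cytotoxicity was multiplexed with the Nrf2/ARE luciferase assay in the same wells. Stably transfected HaCaT keratinocytes were treated with test compounds for 23 h at 37 C. Cell viability was then measured by CellTiter-Fluor fluorescence.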
For orientation: In qHTS, concentration-response curves come from the screen itself.

For assay [2], the target named is Gonadotropin-releasing hormone receptor (Homo sapiens) (UniProt P30968). Kind of assay: Human gonadotropin-releasing hormone receptor (GnRHR) small molecule agonists, calcium flux assay in GnRHR-HEK293 cells (AID 1920063). Further: nearly all actives have a fitted effect of over 35% in size. In outline:
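Agonist activity was measured as intracellular calcium flux in HEK293 cells engineered to stably express human GnRHR. After dye loading for 1 hour at 37 C, compounds in DMSO were added and fluorescence was followed for 3 minutes.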
Background: Calcium assays in cells follow changes in intracellular calcium, usually with a dye or a luminescent sensor.

Assay [3] has as its target KiSS-1 receptor (Homo sapiens) (UniProt Q969F8). Kind of assay: Human kisspeptin (KISS1R) small molecule agonists, calcium flux assay in KISS1R-HEK293 cells (AID 1920064; active means well fitted curve in the direction sought with a large enough effect in the repeat runs; an effect the other way counts as inactive or inconclusive). The method, boiled down:
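Agonist activity is monitored as intracellular calcium rise in engineered HEK293 cells carrying human KISS1R. Cells are dye-loaded for 1 h at 37 C before compound addition, and fluorescence is recorded for 3 min.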

A short description of assay [4]: G protein-coupled receptor (GPCR) small molecule agonists, calcium flux assay: HEK293 wild type cell line counter screen (AID 1920065). In outline: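 Seed cells, incubate 18 h (37 C, 5% CO2); add calcium dye, 1 h at 37 C; pin-transfer compounds, ATP control or DMSO; read fluorescence 480/540 nm each second for 3 min.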
Assay [5] in a line: p53 small molecule agonists, cell-based qHTS assay with human liver microsomes (AID 1963577). The method, boiled down: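 p53RE-bla reporter cells were pre-incubated 5 h at 37 C, then treated with compounds plus human liver microsomes (0.5 mg/mL final) and NADPH (0.5 mg/mL final) for 16 h at 37 C. Beta-lactamase activity was read by LiveBLAzer fluorescence after 2 h at room temperature.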

Assay [6] can be described thus: p53 small molecule agonists, cell-based qHTS assay with rat liver microsomes (AID 1963578). In outline: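 p53RE-bla cells were exposed to compounds together with rat liver microsomes (0.5 mg/mL final) and NADPH (0.5 mg/mL final) for 16 h at 37 C, then read by LiveBLAzer beta-lactamase fluorescence after 2 h at room temperature.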
A short description of assay [7]: p53 small molecule agonists, cell-based qHTS assay with human liver microsomes: qHTS cell viability counter screen (AID 1963579). Further: nearly all actives have a fitted effect of over 45% in size. The method, boiled down: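 p53RE-bla cells (4,000/well) were pre-incubated 5 h at 37 C, then given compounds in DMSO plus human liver microsomes (0.5 mg/mL final) and NADPH (0.5 mg/mL final) for 16 h at 37 C. Viability was read by CellTiter-Glo luminescence.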

The nature of assay [8]: p53 small molecule agonists, cell-based qHTS assay with rat liver microsomes: qHTS cell viability counter screen (AID 1963580). Further: nearly all actives have a fitted effect of over 45% in size. Further: potency means the concentration at half of the fitted maximal effect. The method, boiled down:
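Cytotoxicity counter screen: intracellular ATP measured by CellTiter-Glo luminescence in the same wells as the beta-lactamase reporter read, on HCT-116 p53RE-bla cells exposed 16 h at 37 C to compounds with rat liver microsomes and NADPH, each 0.5 mg/mL final.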

Assay [9] is described as follows: p53 small molecule agonists, cell-based qHTS assay: qHTS cell viability counter screen (AID 1963581). Further: nearly all actives have a fitted effect of over 45% in size. In outline:
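Viability was counter-screened in parallel with the p53 agonist reporter by measuring intracellular ATP luminescence in the same HCT-116 p53RE-bla wells after 16 h compound treatment at 37 C.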

Assay [10] can be described thus: p53 small molecule agonists, cell-based qHTS assay (AID 1963582; active means well fitted activation curve with a large enough effect in the signal ratio in the repeat runs, not every such curve was filed as active; the % refers to the signal ratio). In outline: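 Cells carrying a p53-responsive bla reporter are treated with test compounds for 16 h at 37 C; beta-lactamase activity is then detected with LiveBLAzer B/G FRET substrate after 2 h at room temperature.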
Assay [11] concerns the target 5-hydroxytryptamine receptor 2A (Homo sapiens) (UniProt P28223). The assay can be described thus: 5-hydroxytryptamine receptor 2A (HTR2A) small molecule agonists, cell-based qHTS assay (AID 1963587). Further: nearly all actives have a fitted effect of over 30% in size. The method, boiled down:
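CHO cells stably expressing human HTR2A, plated 18 h, loaded with calcium dye 1 h at 37 C. Agonist mode: compounds added and intracellular calcium fluorescence recorded kinetically for 2 min at 1 sec intervals.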

Assay [12] has as its target Muscarinic acetylcholine receptor M1 (Homo sapiens) (UniProt P11229). Kind of assay: Cholinergic receptor muscarinic 1 (CHRM1) small molecule antagonists, cell-based qHTS assay (AID 1963588). Further: nearly all actives have a fitted effect of over 40% in size. In outline: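 Compounds were tested at 15 concentrations in three independent runs. Dye-loaded CHRM1-CHO cells were exposed 5 min at room temperature before stimulation by acetylcholine added at 50nM. Intracellular calcium was read kinetically on FDSS for 3 min.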

Assay [13] has the same target. The assay can be described thus: Cholinergic receptor muscarinic 1 (CHRM1) small molecule agonists, cell-based qHTS assay (AID 1963589). Further: nearly all actives have a fitted effect of over 35% in size. The method, boiled down: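 Cells were plated and incubated 18 h at 37 C/5% CO2, loaded with calcium dye for 1 h at 37 C, then treated with compounds in DMSO. Fluorescence was recorded kinetically at 1 sec intervals.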
Assay [14] can be described thus: cAMP Responsive Elements (CRE) small molecule agonists, cell-based qHTS assay (AID 1963590). The method, boiled down: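 Cells carrying a CRE-driven beta-lactamase reporter (HEK 293T) are seeded, incubated overnight (18 h), and treated with test compounds for 3 h at 37 C; reporter activity is then detected with a FRET substrate after 2 h at room temperature.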
Assay [15] is described as follows: cAMP Responsive Elements (CRE) small molecule antagonists, cell-based qHTS assay (AID 1963591; active means well fitted inhibition curve with a large enough effect in the signal ratio in the repeat runs, not every such curve was filed as active; the % refers to the signal ratio). The method, boiled down:
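Cells (CRE-bla HEK 293T, DMEM with 10% dialyzed FBS and 25 mM HEPES) are seeded and incubated 18 h. Compounds are added with NKH477 agonist at 0.25 uM final for 3 h, then FRET substrate for 2 h.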

Assay [16] addresses Beta-2 adrenergic receptor (Homo sapiens) (UniProt P07550). Kind of assay: Adrenergic beta2 receptor (ADRB2) small molecule antagonists, cell-based qHTS assay (AID 1963592). Further: series mostly up to about 92 µM; nearly all actives have a fitted effect of over 50% in size. In outline: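 Assay format: CHO-ADRB2 cells, 18-20hr seeding at 37C/5% CO2, then compound plus 1nM isoproterenol agonist mix for 0.5hr RT. Homogeneous time-resolved fluorescence cAMP detection after 1hr, expressed as 665/615 nm ratio.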

Assay [17] shares this target. Kind of assay: Adrenergic beta2 receptor (ADRB2) small molecule agonists, cell-based qHTS assay (AID 1963593).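 Further: CHO cells stably overexpressing human ADRB2.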 In outline:
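CHO cells stably over-expressing ADRB2 were plated overnight at 37C, then dosed with compounds plus a stimulation mix containing 100uM IBMX and 25uM Ro-20-1724 for 0.5hr at room temperature. cAMP was measured by HTRF competition, 1hr.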

For assay [18], the target named is D(2) dopamine receptor (Homo sapiens) (UniProt P14416). Kind of assay: Dopamine D2 receptor (DRD2) small molecule antagonists, cell-based qHTS assay (AID 1963595; active means well fitted inhibition curve with a large enough effect in the signal ratio in the repeat runs, with a control signal flat; the % refers to the signal ratio). The method, boiled down:
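Antagonist mode in DRD2-HEK293 cells: after compound addition with 0.1 mM Ro20-1724, cells received quinpirole (12 nM) and NKH477 (200 nM) for 30 min at room temperature; HTRF cAMP read after 1 h detection.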

Assay [19] addresses 5-hydroxytryptamine receptor 2A (Homo sapiens) (UniProt P28223). Kind of assay: 5-hydroxytryptamine receptor 2A (HTR2A) small molecule antagonists, cell-based qHTS assay (AID 1963586). Further: nearly all actives have a fitted effect of over 45% in size. The method, boiled down: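 CHO cells stably expressing human HTR2A were plated for 18 h at 37 C, then loaded with calcium dye for 1 h. Compounds were preincubated 5 min at room temperature before DOI (4 nM solution) was added. Kinetic fluorescence was read for 3 min.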

Assay [20] addresses D(2) dopamine receptor (Homo sapiens) (UniProt P14416). The assay can be described thus: Dopamine D2 receptor (DRD2) small molecule agonists, cell-based qHTS assay (AID 1963594). Further: nearly all actives have a fitted effect of over 35% in size. The method, boiled down:
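HEK293 cells stably expressing human DRD2, pre-treated with PDE inhibitor Ro20-1724 (0.1 mM final) and compound 10 min at room temperature, then stimulated with NKH477 (200nM […]) for 30 min. cAMP read by HTRF (665/620 nm).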

Chain of 5-hydroxytryptamine receptor 2A (Homo sapiens) (P28223 whole entry, looked up): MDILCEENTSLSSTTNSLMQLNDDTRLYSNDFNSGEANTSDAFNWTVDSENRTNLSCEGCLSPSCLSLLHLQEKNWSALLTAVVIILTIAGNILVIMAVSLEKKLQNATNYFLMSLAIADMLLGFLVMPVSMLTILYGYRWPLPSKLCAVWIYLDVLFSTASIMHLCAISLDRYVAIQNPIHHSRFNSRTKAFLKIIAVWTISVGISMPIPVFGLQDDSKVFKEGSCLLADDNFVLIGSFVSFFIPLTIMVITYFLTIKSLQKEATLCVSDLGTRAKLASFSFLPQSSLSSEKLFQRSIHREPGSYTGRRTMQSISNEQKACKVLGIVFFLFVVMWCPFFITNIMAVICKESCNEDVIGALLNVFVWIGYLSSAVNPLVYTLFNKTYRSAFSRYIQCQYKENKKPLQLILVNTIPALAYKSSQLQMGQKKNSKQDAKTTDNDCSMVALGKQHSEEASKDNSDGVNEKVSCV
Chain of Beta-2 adrenergic receptor (Homo sapiens) (P07550 whole entry, looked up): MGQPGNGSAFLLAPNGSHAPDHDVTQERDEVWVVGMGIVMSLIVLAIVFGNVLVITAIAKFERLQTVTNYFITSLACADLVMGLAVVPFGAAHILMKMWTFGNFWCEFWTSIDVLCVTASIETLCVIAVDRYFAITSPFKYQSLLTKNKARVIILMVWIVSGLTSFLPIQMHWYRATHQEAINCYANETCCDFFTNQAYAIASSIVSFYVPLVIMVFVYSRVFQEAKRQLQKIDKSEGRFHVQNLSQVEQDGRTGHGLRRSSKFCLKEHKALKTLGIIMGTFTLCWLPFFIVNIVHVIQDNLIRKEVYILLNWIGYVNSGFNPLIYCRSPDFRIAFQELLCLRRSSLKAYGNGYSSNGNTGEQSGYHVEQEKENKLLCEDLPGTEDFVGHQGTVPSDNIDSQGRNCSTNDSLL
Chain of Muscarinic acetylcholine receptor M1 (Homo sapiens) (P11229 whole entry, looked up): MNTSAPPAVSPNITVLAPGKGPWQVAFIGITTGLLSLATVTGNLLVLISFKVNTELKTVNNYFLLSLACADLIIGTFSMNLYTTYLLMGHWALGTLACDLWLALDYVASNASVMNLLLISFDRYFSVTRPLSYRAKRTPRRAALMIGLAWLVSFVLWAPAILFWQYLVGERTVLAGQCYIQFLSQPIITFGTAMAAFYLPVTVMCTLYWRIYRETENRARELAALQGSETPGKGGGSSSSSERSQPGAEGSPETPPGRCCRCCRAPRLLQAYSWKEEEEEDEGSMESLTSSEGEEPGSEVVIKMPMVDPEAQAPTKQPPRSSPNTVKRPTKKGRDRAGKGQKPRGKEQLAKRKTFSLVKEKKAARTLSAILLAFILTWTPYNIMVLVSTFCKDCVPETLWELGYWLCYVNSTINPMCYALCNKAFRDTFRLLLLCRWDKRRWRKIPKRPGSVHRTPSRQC
Chain of D(2) dopamine receptor (Homo sapiens) (P14416 whole entry, looked up): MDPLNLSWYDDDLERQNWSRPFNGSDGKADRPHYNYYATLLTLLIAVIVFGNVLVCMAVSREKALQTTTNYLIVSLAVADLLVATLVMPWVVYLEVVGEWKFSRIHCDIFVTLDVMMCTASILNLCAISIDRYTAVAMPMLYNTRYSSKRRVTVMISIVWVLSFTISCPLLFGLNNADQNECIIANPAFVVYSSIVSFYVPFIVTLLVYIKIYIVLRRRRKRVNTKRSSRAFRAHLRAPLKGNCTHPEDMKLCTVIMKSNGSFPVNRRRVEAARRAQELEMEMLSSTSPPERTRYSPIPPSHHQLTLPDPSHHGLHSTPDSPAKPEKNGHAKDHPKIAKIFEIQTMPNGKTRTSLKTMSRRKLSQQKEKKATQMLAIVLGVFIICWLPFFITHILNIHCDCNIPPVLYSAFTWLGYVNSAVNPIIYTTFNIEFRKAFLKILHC
Chain of Gonadotropin-releasing hormone receptor (Homo sapiens) (P30968 whole entry, looked up): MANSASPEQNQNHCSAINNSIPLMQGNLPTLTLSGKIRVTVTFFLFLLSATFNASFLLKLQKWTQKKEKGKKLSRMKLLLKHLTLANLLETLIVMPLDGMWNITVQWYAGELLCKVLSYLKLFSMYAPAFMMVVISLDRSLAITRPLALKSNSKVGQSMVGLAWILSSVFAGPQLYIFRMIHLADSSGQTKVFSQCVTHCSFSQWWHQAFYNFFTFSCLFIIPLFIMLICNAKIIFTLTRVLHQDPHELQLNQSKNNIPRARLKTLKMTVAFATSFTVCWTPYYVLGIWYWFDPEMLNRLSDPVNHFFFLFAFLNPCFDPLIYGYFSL
Chain of KiSS-1 receptor (Homo sapiens) (Q969F8 whole entry, looked up): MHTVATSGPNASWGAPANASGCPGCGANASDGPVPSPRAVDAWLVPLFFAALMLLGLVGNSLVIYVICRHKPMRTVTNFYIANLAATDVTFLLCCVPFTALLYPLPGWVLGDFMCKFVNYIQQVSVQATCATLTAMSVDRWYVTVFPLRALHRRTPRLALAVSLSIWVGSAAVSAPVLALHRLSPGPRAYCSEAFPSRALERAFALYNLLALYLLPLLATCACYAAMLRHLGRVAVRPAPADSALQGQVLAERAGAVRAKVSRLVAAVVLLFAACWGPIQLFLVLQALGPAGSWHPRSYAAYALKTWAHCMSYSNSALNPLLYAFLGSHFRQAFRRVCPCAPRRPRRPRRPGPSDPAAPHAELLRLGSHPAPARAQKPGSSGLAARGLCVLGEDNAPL

Take `C=Cc1ccc(OC(C)=O)cc1`: the Potency entry in assay [1], in [2], in assay [3], in assay [4], in assay [5] and in assay [6] was “inactive” throughout. In addition, the Potency entry in [7], in [8], in assay [9], in assay [10], in assay [11] and in assay [12] was “inactive” each time. In addition, the Potency entry in assay [13], in [14], in assay [15], in assay [16], in assay [17] and in assay [18] was “inactive” throughout.
On to `CCO/C=C1\N=C(c2ccccc2)OC1=O`, for which the Potency result in [1], in assay [2], in assay [3], in [4], in assay [5] and in [6] was “inactive” in each case. For the same compound, the Potency entry in assay [7], in [8], in [9], in assay [10], in assay [19] and in assay [11] was “inactive” each time. In addition, the Potency entry in [12], in [13], in assay [15], in assay [16], in [20] and in assay [18] was “inactive” in each case.
For `CCCCCCCC/C=C\CCCCCCCC(=O)OCCOC(=O)CCCCCCC/C=C\CCCCCCCC`, the Potency result in assay [1], in assay [2], in [3], in [4], in [5] and in assay [6] was “inactive” throughout. Further, the Potency result in assay [7], in [8], in assay [9], in [10], in [19] and in assay [11] was “inactive” each time. Besides, the Potency entry in [12], in [13], in [14], in assay [16], in assay [20] and in assay [18] was “inactive” throughout.
Take `N=C(N)N`: the Potency entry in assay [1], in [2], in assay [3], in assay [4], in [5] and in assay [6] was “inactive” each time. The Potency entry in assay [7], in assay [8], in assay [9], in assay [10], in assay [19] and in assay [11] was “inactive” in each case. For the same compound, the Potency result in assay [12], in assay [13], in assay [14], in [16] and in assay [18] was “inactive” throughout.
For the compound `O=C1c2ccccc2C(=O)c2c(Cl)cccc21`, the Potency entry in assay [1], in assay [2], in assay [3], in [4], in [5] and in assay [6] was “inactive” each time. Besides, the Potency entry in assay [7], in assay [9], in assay [10], in assay [19], in [11] and in assay [13] was “inactive” in each case. The Potency entry in assay [16], in [17], in [20] and in [18] was “inactive” in each case. Besides, the Potency in assay [8] was 965 nM (active).
With `CC(Oc1c(Cl)cccc1Cl)C1=NCCN1` (stereo not given), the Potency result in assay [1], in assay [2], in [3], in assay [4], in assay [5] and in assay [6] was “inactive” throughout. The Potency result in [7], in assay [8], in [9], in assay [10], in assay [19] and in assay [12] was “inactive” in each case. For the same compound, the Potency result in [13], in assay [14], in assay [15], in assay [16], in assay [20] and in assay [18] was “inactive” throughout.
`Nc1nc2ccccc2n1Cc1ccc(F)cc1`: the Potency entry in assay [1], in assay [2], in assay [3], in [4], in assay [5] and in assay [6] was “inactive” each time. Further, the Potency result in assay [7], in assay [8], in assay [9], in assay [10], in [11] and in [12] was “inactive” in each case. The Potency entry in assay [13], in assay [14], in assay [15], in [16] and in assay [20] was “inactive” throughout.
For the compound `O=C(Cl)c1cc(C(=O)Cl)cc(C(=O)Cl)c1`, the Potency result in [1], in [2], in assay [3], in assay [4], in [5] and in [6] was “inactive” each time. For the same compound, the Potency result in [7], in assay [8], in [9], in assay [10], in [19] and in assay [11] was “inactive” each time. Besides, the Potency result in assay [12], in assay [13], in assay [14], in assay [16] and in assay [18] was “inactive” in each case.
